# Source: PubChem BioAssay
# Most compounds without a hit are left out; they make up all but 2.9% or so of the library.
# PTAP TSG101 blk: blocks PTAP/TSG101 interaction to inhibit HIV-1 budding; Q99816; Fluorescence polarization, FITC-PTAP peptide / Tsg101 binding; 340,000 tested, under 10 active; Potency, µM (highest dose often 115 µM), for the others: at the highest dose activity change, negative = inhibition, usual class: inhibitors; active = well fitted inhibition curve with a large enough effect in the main read-out, with a control signal flat, not every such curve was filed as active; inconclusive = small, poorly fitted or top-dose-only effect, or effect the other way, or a change in a side signal; inactive = no such curve, though single readings can be large or run the other way; also: potency is read from the fitted curve at half-maximal effect; % of control where 0% means no effect
#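 Tsg101 binding domain (10 uM final) was mixed with compound and a FITC-labeled PTAP peptide (50 nM final) in HEPES pH 7.5 buffer with NaCl, Tween 20, EDTA and TCEP; fluorescence polarization was read after 20 min at r.t.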
# D3 ag: agonists of human D3 dopamine receptor. P35462. D3R DiscoveRx beta-arrestin cells, luminescence, 90 min. max activation, %. 0.58% of 410,000 active. AID 652048; in the data active = max activation above about 30%; also: 0% is about no effect
# Target sequence (P35462 whole entry, looked up): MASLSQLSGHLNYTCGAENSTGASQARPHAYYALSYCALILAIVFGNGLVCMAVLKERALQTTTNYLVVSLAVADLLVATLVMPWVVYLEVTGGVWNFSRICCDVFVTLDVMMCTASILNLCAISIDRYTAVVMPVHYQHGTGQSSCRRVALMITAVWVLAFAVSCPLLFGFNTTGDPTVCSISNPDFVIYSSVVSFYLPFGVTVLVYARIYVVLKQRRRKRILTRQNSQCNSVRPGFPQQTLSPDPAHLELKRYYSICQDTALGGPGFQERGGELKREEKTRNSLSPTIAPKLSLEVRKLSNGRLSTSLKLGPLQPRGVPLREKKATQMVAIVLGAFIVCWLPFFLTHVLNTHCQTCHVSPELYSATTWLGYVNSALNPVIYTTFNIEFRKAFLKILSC
#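 Agonist-mode cell screen: cells plated at 1500/well and incubated overnight at 37 °C, then exposed to library compounds for 90 min at 37 °C. Detection reagent was added for 30–60 min at room temperature, and luminescence was read.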
# Rango release inh: inhibition of RanGTP-driven Rango-importin beta dissociation | AID 540253 | Biochemical FRET Rango-importin beta, RanGTP-induced dissociation | O95149+P62826 | Potency, µM (series often up to 46.1 µM), for inactives: top-dose activity change, negative = inhibition | 0.071% of 340,000 active; also: potency is read from the fitted curve at half-maximal effect; % of control where 0% means no effect; nearly all actives have a fitted effect of over 45% in size
#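 Rango/importin beta premix (0.1/0.25 uM final), PBS + 1 mM DTT + 0.02% Tween-20 + 0.1% BSA; cpd 5 min RT; FRET pre-read; + RanGTP-RCC1 (0.6 uM Ran, 2 mM GTP, 0.2 uM RCC1); 45 min RT; FRET post-read, ex 430, em 486/530 nm.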
# Rango-impB inh: prevents formation of the Rango-importin beta complex; Q14974; Rango CFP/YFP FRET sensor + importin beta, 45 min; Potency, µM (series often up to 92.2 µM), inactives show at the top dose inhibition of complex formation; 0.031% of 340,000 active; AID 540263;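 also: potency is read from the fitted curve at half-maximal effect; 0% = DMSO wells and 100% = buffer wells lacking importin beta; nearly all actives have a fitted effect of over 15% in size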
#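 Inhibition scored from the CFP 486 nm/YFP 530 nm FRET ratio 45 min after adding 0.125 microM importin beta to 50 nM Rango biosensor preincubated 5 min with compound (room temperature, PBS with DTT, Tween-20, BSA). No-importin wells as positive control.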
# Mm-Cpn inhibitor: inhibitors of Methanococcus maripaludis chaperonin TRiC (MmCpn) | Potency, µM (top dose mostly 76.9 µM), for the others: top-dose activity, negative = inhibition, usual class: inhibitors | purified Mm-Cpn ATPase, ADP Transcreener TR-FRET | 0.031% of 330,000 active; active = well fitted inhibition curve with a large enough effect; inconclusive = small, poorly fitted or top-dose-only effect; also: potency is read from the fitted curve at half-maximal effect; % is scaled to controls: 0 for no effect and ±100 for the full control effect; nearly all actives have a fitted effect of over 80% in size
#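 25 nM Mm-CPN + cpd, 10 min 37°C; + 10 uM ATP, 30 min 37°C; buffer 30 mM Tris pH 7.4, 100 mM KCl, 5 mM MgCl2, 1 mM DTT; Transcreener ADP HTRF detection 30 min RT.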
# D3 antag: antagonists of human D3 dopamine receptor. P35462. D3R cells, DiscoveRx beta-arrestin luminescence, antagonist mode; active compounds read low. max response, negative = inhibition, %. 2.5% of 360,000 active; in the data active = max response below about -50%; inconclusive = no clear call, values can overlap the other calls; also: % is scaled to controls: 0 for no effect and ±100 for the full control effect
#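 Cells expressing the human receptor were seeded at 1500 cells/well, incubated overnight at 37 degrees C in 5% CO2, then exposed to library compounds with dopamine controls for 90 minutes at 37 degrees C before luminescent detection.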
# * marks the source's active call; other numbers are inactive results; ? = inconclusive; nt = no result shown; ! = a repeat was not active; [ ] = another dose, or the depositor's remark. Unless noted, calls follow the shape of the full dose curve.
SMILES,PTAP TSG101 blk,D3 ag,Rango release inh,Rango-impB inh,Mm-Cpn inhibitor,D3 antag
COc1ccc(CC(=O)NNC(=O)COc2ccc3ccccc3c2)cc1,-8%,3,-13%,-3%,40µM*,-11
O=c1c(C=Nc2ccc(Oc3ccccc3)cc2)c[nH]n1-c1cccc(Cl)n1,-9%,1,-5%,-5%,1%,-56*
NC(=O)C1(N2CCCCC2)CCN(CC(=O)Nc2cc(Cl)ccc2Cl)CC1,-5%,-62,-10%,-3%,-2%,-88*
CCOc1cc(OCC)c(C(=O)CCC(=O)O)cc1OCC,nt,7,nt,nt,nt,nt
Nc1ccn(C[C@@H](CO)OCP(=O)(O)O)c(=O)n1,nt,-9,nt,nt,nt,nt
O=c1oc2ccccc2c(Nc2cccc3ccccc23)c1[N+](=O)[O-],-14%,-2,8%,-1%,-3%,-63*
C[C@@H]1COC(=O)[C@H](Cc2ccc(F)cc2)C/C=C\C[C@@H](CC(=O)NCCO)C(=O)N1,-11%,37*,-9%,-3%,0%,10
Cc1ccc(O)c2ncccc12,nt,-8,nt,nt,nt,nt
CCOCCCNC(=O)C(c1ccccc1)N(Cc1ccc2c(c1)OCO2)C(=O)c1ccc(NC(C)=O)cc1 (stereo not given),nt,4,nt,nt,nt,nt
COc1ccc(-c2cc(=O)oc3cc(OCc4nn[nH]n4)ccc23)cc1,-2%,-5,?,?,1%,-53*
Cc1ccc(S(=O)(=O)NCc2ccc(C(=O)NCCc3cccc(C)c3)cc2)cc1,nt,-3,nt,nt,nt,nt
O=C(NCc1cccnc1)c1ccc(CN2CCc3ccccc3C2)cc1,-4%,0,6%,-1%,-1%,-75*
Cc1cc2oc(=O)cc(CN3CCOCC3)c2cc1C,-4%,-8,-4%,?,-3%,7
CN(Cc1ccccc1)CC(O)COc1ccc(CNCCOc2cccnc2)cc1 (stereo not given),-2%,61*,1%,0%,-1%,-10
COc1ccc(CCNC(=O)COC(=O)c2ccc([N+](=O)[O-])o2)cc1,-6%,-11,2%,0%,1%,-10
O=C(CSc1oc(-c2ccco2)nc1S(=O)(=O)c1ccc(Cl)cc1)c1ccc(Cl)cc1,nt,-7,nt,nt,nt,nt
CSc1cccc(CN2CCC(CO)(Cc3ccccc3)CC2)c1,-3%,-6,0%,0%,-2%,-23
CCNC(=O)N(CC)C[C@H]1N[C@@](Cc2ccccc2)(C(=O)OC)[C@H]2C(=O)N(C)C(=O)[C@@H]12,-5%,46*,-2%,2%,1%,-7
COc1ccc2cc(CN(CCc3ccccc3)Cc3nnnn3Cc3ccco3)c(=O)[nH]c2c1,-1%,6,15µM*,?,-6%,?
CCN(CC)CCN1c2ccccc2Sc2ccccc21,nt,-31,3%,0%,-1%,?
Oc1ccccc1/C=N/Nc1ccnc(SCc2ccccc2)n1,-4%,-17,11%,4%,-5%,-69*
Cc1cc(C)c(NC(=O)C2CCN(S(=O)(=O)c3c(C)noc3/C=C/c3ccccc3F)CC2)c(C)c1,nt,3,nt,nt,nt,nt
Cc1ccc(-n2[nH]c(C)c(/C=N/n3c(C)nc4ccccc4c3=O)c2=O)cc1,-12%,-12,4%,0%,1%,4
COc1cccc(NC(=O)C2(C)CCCN2C(=O)C(C)C)c1OC (stereo not given),nt,75*,nt,nt,nt,7
CC(C)(C)CC(=O)NCC(c1ccc2c(c1)OCO2)N1CCN(c2ccccc2)CC1 (stereo not given),nt,-21,nt,nt,nt,nt
SMILES,PTAP TSG101 blk,D3 ag,Rango release inh,Rango-impB inh,Mm-Cpn inhibitor,D3 antag
CN(C)CCOC(c1ccccc1)c1ccccc1,-2%,-71,-4%,-2%,2%,-52*!
O=C(Nc1c2c(nn1-c1ccc(F)cc1)CS(=O)(=O)C2)c1ccc(S(=O)(=O)N2CCOCC2)cc1,2%,-3,11%,?,-2%,-65*
Cc1ccccc1OCC(O)CN1CCN(c2ccc(Cl)cc2)CC1 (stereo not given),2%,2,-5%,-3%,0%,?
CCOC(=O)C1CCCN(CC(=O)Nc2c(C(=O)OC)[nH]c3ccc(Br)cc23)C1 (stereo not given),-8%,-15,-6%,-1%,-30%,-51*
CC1=C(C(=O)NCc2ccc(Cl)cc2)C2(CCCCC2)OC1=O,nt,0,nt,nt,nt,nt
COc1cccc(N=Cc2ccc(O)cc2O)c1,0%,34*,0%,-1%,-2%,9
COc1ccc(Cl)c(-c2cc(C(=O)Nc3ccc(F)cc3)[nH]n2)c1,nt,-20,nt,nt,nt,-52*
CN(C)CCOC(c1ccccc1)c1ccccc1 (tested in a mixture with another compound),0%,-77,-1%,7%,3%[15.4 µM],-67*
CC(C)CCNC(=O)c1ccc2c(c1)N(C)C(=O)c1ccccc1S2,-11%,-14,13%,4%,1%,-72*
CN1CCc2nc(SCC(=O)Nc3cccc(F)c3)c(C#N)c(-c3cccs3)c2C1,-9%,-27,-18%,?,0%,-50*
O=[N+]([O-])c1cccc(/C=N/Nc2nc(NCc3ccccc3)nc(N3CCOCC3)n2)c1O,-7%,-37,1%,3%,-12%,-138*
CN1c2ccccc2C(O)=C(C(=S)Nc2ccc(Cl)cc2)S1(=O)=O,-7%,4,0%,0%,0%,-87*
Cc1nn(-c2ccc(F)cc2)c(-n2cccc2)c1C(=O)NCCc1ccc(Cl)cc1,nt,-5,nt,nt,nt,nt
COc1ccc(C(CNC(=O)c2cccc(S(=O)(=O)N3CCCC(C)C3)c2)N(C)C)cc1 (stereo not given),0%,-27,6%,-3%,-1%,-65*
Cc1cccc(C(C)(C)C)c1OCCOCCN1CCCC1,1%,-17,-7%,0%,2%,?
